From PubChem BioAssay
HTT-AS promoter = activators of huntingtin-antisense promoter activity | HEK293 HTT-AS promoter firefly luciferase reporter, 24 h; response scale: percent change from vehicle, -100% = no light | Potency, µM (titrated, usually from 57.5 µM), inactives show at the top dose activity change, positive = activation, actives largely listed as activators | 0.24% of 48,000 active; further: potency means the concentration at half of the fitted maximal effect; nearly all actives have a fitted effect of over 55% in size
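HEK293 luciferase promoter-reporter cells (2,500/well) plated 24 h, then compounds added at up to 57.5 uM final for 24 h at 37 °C. Firefly luminescence by Dual-Glo, normalized to vehicle (0%) and zero RLU (-100%).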
GPR32 ag = GPR32 (DRV1) agonism, beta-arrestin recruitment; O75388; CHO-K1 GPR32 beta-arrestin PathHunter luminescence, 90 min; zero percent set by DMSO-only wells; activation, % at 76.9 µM; 2.5% of 48,000 active; AID 1346428;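 active means activation of at least 60% and not above a set upper limit, about 1 call in 100 departs from these limits; inconclusive means activation of 40% to 60%, or above that upper limit; inactive means activation under 40%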; further: 0% is about no effect
Target sequence (O75388 whole entry, looked up): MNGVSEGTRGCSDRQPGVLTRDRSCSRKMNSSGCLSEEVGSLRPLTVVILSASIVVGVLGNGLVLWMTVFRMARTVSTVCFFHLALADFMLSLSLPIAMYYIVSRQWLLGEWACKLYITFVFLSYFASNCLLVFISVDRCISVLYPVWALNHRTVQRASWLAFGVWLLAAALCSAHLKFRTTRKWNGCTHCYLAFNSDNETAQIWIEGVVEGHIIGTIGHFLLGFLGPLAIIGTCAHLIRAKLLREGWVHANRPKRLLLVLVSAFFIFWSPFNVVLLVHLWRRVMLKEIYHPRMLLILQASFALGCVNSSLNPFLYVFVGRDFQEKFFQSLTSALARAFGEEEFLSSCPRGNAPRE
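Cells are plated overnight, treated with compounds in DMSO for 90 minutes at 37 °C, and developed with PathHunter detection reagent for 1 hour before luminescence is read; signal reflects beta-arrestin binding to GPR32 in engineered CHO-K1 cells.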
FH mod = Identification of activators of human fumarate hydratase by quantitative high-throughput screening; Potency, µM (highest dose often 79.9 µM), inactives show at the top dose activity change, negative = inhibition, most hits filed as inhibitors; 0.22% of 54,000 active; Fumarate hydratase, mitochondrial (Homo sapiens), P07954; AID 1347055, 2019; FH coupled MDH/diaphorase resazurin fluorescence, 15 min; further: potency means the concentration at half of the fitted maximal effect; on the % scale 0 is the no-effect control and ±100 the full control effect; the screen sought activators but most active calls are inhibition curves; nearly all actives have a fitted effect of over 45% in size
HTT promoter inh = inhibitors of huntingtin promoter activity; HEK293 HTT promoter firefly luciferase reporter, 24 h; Potency, µM (highest dose often 57.5 µM), without a hit: top-dose activity change, negative = inhibition, usual class: inhibitors; 0.93% of 48,000 active; AID 1508623; further: potency means the concentration at half of the fitted maximal effect; nearly all actives have a fitted effect of over 50% in size
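Firefly luciferase readout (Dual-Glo, 10 min RT) after 24 h, 37 °C compound exposure (final up to 57.5 uM) of HEK293 reporter cells cultured 24 h beforehand; PTC124 at 50 uM final as control inhibitor; activity scaled vehicle 0%, zero RLU -100%.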
NTMT1 inh = blocks human N-terminal methyltransferase 1 activity; Potency, µM (series often up to 114 µM), for inactives: at the top dose activity change, negative = inhibition, usual class: inhibitors; NTMT1 MTase-Glo SAH luminescence, purified enzyme; 2.5% of 59,000 active; Q9BV86;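 further: potency means the concentration at half of the fitted maximal effect; plate controls were DMSO vehicle for no effect and no enzyme for full effect; nearly all actives have a fitted effect of over 65% in size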
Target sequence (Q9BV86 whole entry, looked up): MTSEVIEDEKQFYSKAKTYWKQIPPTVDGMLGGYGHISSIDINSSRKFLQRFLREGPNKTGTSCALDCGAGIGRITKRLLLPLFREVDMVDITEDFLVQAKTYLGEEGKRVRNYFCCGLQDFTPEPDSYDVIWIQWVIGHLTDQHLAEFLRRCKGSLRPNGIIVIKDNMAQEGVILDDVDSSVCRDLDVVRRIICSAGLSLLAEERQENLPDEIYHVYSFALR
Starred values were filed as active, the others as inactive; u = inconclusive; x = not tested or not shown; ! = not active in a repeat; [ ] = dose if it differs, or a comment. In the library only some 4.7% were active in any assay of this set; here they are far more common. Unless noted, the call rests on the fitted dose curve; in most records, active means well fitted curve in the direction sought with a large enough effect; inconclusive means small, poorly fitted or top-dose-only effect, or another doubt; inactive means no such curve, though single readings can be large; an effect the other way counts as inactive or inconclusive.

SMILES	HTT-AS promoter	GPR32 ag	FH mod	HTT promoter inh	NTMT1 inh
Fc1ccc(CNc2nc3ccc(Cl)cc3n3nnnc23)cc1	17%	2	0%	-5%	10%
COc1cc(/C=C(\C#N)c2nc3ccccc3[nH]2)ccc1OCc1ccccc1F	-36%	9	-3%	u	3%
CCOc1ccc(-c2cc(C(=O)N3CCN(c4ccc(C)cc4)C(C)C3)c3ccccc3n2)cc1 (centres undefined)	1.8µM*	-23	-13%	9%	6%
CCOc1ccc(CCNC(=O)CCCc2nnc3n(CCCOC)c(=O)c4sccc4n23)cc1	-2%	-3	0%	-12%	2%
CCOc1ccc(CCNC(=O)Cn2c(-c3cccs3)cc3cc(F)ccc32)cc1OCC	-40%	112*	-10%	u	24%
CCN(CCCNC(=O)c1cc2cc3ccc(OC)cc3nc2s1)c1cccc(C)c1	2%	u	-7%	-4%	79µM*
Cc1ccccc1-c1noc(-c2ccc(N3CCN(C)CC3)c([N+](=O)[O-])c2)n1	-70%	-9	-2%	2.2µM*	u
COc1cc(NC(=O)CN(C)S(=O)(=O)c2ccc3[nH]c4c(c3c2)CCCC4)cc(OC)c1OC	-24%	105*	-21%	0%	-10%
O=C(NCc1cccc(F)c1)c1ccc(NC(=O)c2nsc3ccccc23)cc1	u	-12	-7%	u	45µM*
COc1ccc(CCNC(=O)CCc2c(C)c3cc4c(C)coc4c(C)c3oc2=O)cc1OC	-16%	-9	-6%	-12%	89µM*
CCSc1nn(CC(=O)Nc2cccc(CC)c2)c(N)c1S(=O)(=O)c1ccccc1	-45%	94*	u	u	-5%
Cc1ccc(C)c(N2CCN(C(=O)NCc3noc4ccccc34)CC2)c1	-24%	-5	-7%	u	-2%
COc1ccc(C(=O)NCC(c2cccnc2)N2CCN(c3ccccc3OC)CC2)cc1 (centres undefined)	-53%	13	3%	u	0%
COc1ccccc1NC(=O)CSc1ncc(CO)n1Cc1ccc(F)cc1	-26%	65*	3%	-14%	u
CN1CCN(C(c2ccccc2)c2sc3nc(-c4ccco4)nn3c2O)CC1 (centres undefined)	10%	-6	-3%	0%	7%
CCCN(CCC)CCCNC(=O)c1cc2c(=O)n(C)c3ccccc3c2s1	0%	16	u	19%	50µM*
Cc1ccc2nc(-c3ccc(C)c(NC(=O)CSc4ccc(Cl)cc4)c3)oc2c1	6.3µM*	0	3%	15%	9%
O=C1OC(C(=O)Nc2ccc(Cl)c(C(F)(F)F)c2)Cc2ccccc21 (centres undefined)	x	80*	x	x	x
CCCCS(=O)(=O)NC(Cc1ccc(OCCCCC2CCNCC2)cc1)C(=O)O (centres undefined)	x	x	9%	x	3%[57.5 µM]
Cc1ccc(C(=O)NCC(c2cccs2)S(=O)(=O)c2cccs2)cc1 (centres undefined)	-36%	74*	u	u	6%
Cc1ccc(C(=O)N(CCCN)C(c2nc3cc(Cl)ccc3c(=O)n2Cc2ccccc2)C(C)C)cc1 (centres undefined)	x	x	-3%	x	-2%[57.5 µM]
COc1ccc(CNC(=O)CN(c2ccc(C)cc2)S(=O)(=O)c2c(C)n[nH]c2C)cc1	-5%	-2	-1%	-5%	1%
CCC1CCC(C(=O)Nc2ccc(S(=O)(=O)Nc3nccs3)cc2)CC1 (centres undefined)	x	x	x	x	0%
Cc1ccc(OCC(=O)Nc2ccc3nc(SCc4ccccc4)sc3c2)cc1	-3%	-3	6%	-6%	9%
COc1cc2c(C(=O)N3CCN(c4cccc(C(F)(F)F)c4)CC3)cn(CC(C)C)c(=O)c2cc1OC	-41%	-29	-9%	u	1%
SMILES	HTT-AS promoter	GPR32 ag	FH mod	HTT promoter inh	NTMT1 inh
COc1ccc(CC(=O)NCCc2sc(-c3ccc(Cl)cc3)nc2C)cc1OC	-41%	92*	8%	-51%	-7%
Cc1ccccc1-c1noc(-c2ccc(N3CCCC3)c([N+](=O)[O-])c2)n1	-77%	24	-5%	10µM*	2%
Cc1ccc(N)cc1O	-6%[116 µM]	-20	20µM*	19%[116 µM]	u
Cc1ccccc1NC(=O)CSc1nc2ccc(NC(=O)CCc3ccccc3)cc2s1	-17%	4	1%	-5%	10%
Cc1cccc(N(C)c2nc3ccc(C)cc3n3cnnc23)c1	13%	66*	-13%	13%	u
Cc1ccccc1OCC(=O)Nc1ccc(OCc2cc(=O)n3ccsc3n2)cc1	-4%	-1	-1%	-8%	u
Cc1ccc2nc(-c3ccc(Cl)s3)c(Nc3ccc4c(c3)OCCO4)n2c1	4.5µM*	-30	-6%	41%	u
COc1ccccc1N1CCN(C(=O)c2cc3c(=O)n(C)c4ccccc4c3s2)CC1	-8%	10	-11%	-6%	-4%
Nc1ncnc2c1c(-c1cccc(OCc3ccccc3)c1)cn2C1CC(CN2CCC2)C1 (centres undefined)	-1%	x	-16%	-8%	10µM*!
CC(=O)Nc1sc2c(c1-c1nc3ccccc3s1)CNC2	-40%	x	-15%	u	79µM*!
CCOC(=O)c1cccc(NC(=O)c2ccc3c(c2)nnn3CC)c1	-3%	61*	-20%	-18%	u
Cc1ccc(CNc2oc(-c3ccc(COc4ccc(C)cc4)o3)nc2C#N)cc1	-19%	-25	u	u	13%
O=C(CCc1ccccc1)NCCc1csc(-c2cccc(F)c2)n1	-12%	85*	-13%	-26%	-2%
Oc1c(I)cc(Cl)c2cccnc12	-5%	u	19%[53.3 µM]	-12%	50µM*
Cc1noc(/C=C/c2ccccc2F)c1S(=O)(=O)N1CCC(C(=O)NCc2ccco2)CC1	-30%	-22	-1%	u	-23%
Cc1ccc(SCCNC(=O)CN(c2cccc(C)c2C)S(C)(=O)=O)cc1	-38%	76*	-3%	u	-3%
CCN(CCCNC(=O)c1cc2cc3ccc(OC)cc3nc2s1)c1ccccc1	-16%	96*	8%	-15%	89µM*
CCc1ccc(C2CC(=O)c3c([nH]c(C(=O)OC4CCCCCC4)c3C)C2)cc1 (centres undefined)	-12%	-5	6%	-4%	2%
CCOc1ccccc1N1CC(c2nc3ccccc3n2CCCOc2ccccc2OC)CC1=O (centres undefined)	7%	-11	u	2%	3%
O=C1OC2(CCC(C(=O)Nc3ccn(-c4ccccc4F)n3)CC2)c2cnccc21 (centres undefined)	x	x	x	x	3%
CC(=O)N1CCc2ccc(O)c(OC3OC(COC4OCC(O)(CO)C4O)C(O)C(O)C3O)c2C1Cc1ccc(O)cc1 (centres undefined)	x	x	5%[20.6 µM]	x	12%[12.6 µM]
